Compound activity deposited in PubChem by National Center for Advancing Translational Sciences (NCATS).
Sampled rows, rich in hits. Any-hit rate of the full collection: about 4.1%.
AmpC detergent = AmpC beta-lactamase inhibition with detergent present; AmpC hydrolysis of nitrocefin, absorbance 480 nm, 0.01% Triton; Potency, µM (series often up to 114 µM), for inactives: top-dose activity change, negative = inhibition, actives largely listed as inhibitors; actives 0.041% (n = 370,000); AID 485294;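 also: 0% = no-compound wells and -100% = no-enzyme wells; nearly all actives have a fitted effect of over 25% in size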
Target sequence (P00811 whole entry, looked up): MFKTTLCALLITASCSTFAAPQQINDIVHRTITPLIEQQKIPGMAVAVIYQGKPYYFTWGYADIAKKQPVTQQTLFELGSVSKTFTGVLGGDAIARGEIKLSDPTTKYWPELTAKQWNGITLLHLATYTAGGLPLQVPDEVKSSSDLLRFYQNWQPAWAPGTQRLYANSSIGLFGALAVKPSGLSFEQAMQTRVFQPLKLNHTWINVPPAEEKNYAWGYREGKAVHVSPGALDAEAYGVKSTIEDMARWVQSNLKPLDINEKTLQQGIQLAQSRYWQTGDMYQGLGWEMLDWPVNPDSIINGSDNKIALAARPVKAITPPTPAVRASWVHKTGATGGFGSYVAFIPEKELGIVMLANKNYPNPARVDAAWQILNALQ
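20 mM phosphate pH 7.0 + 0.01% (detergent screen) or 0.0001% Triton X-100; 5.3 nM AmpC reagent; cpd preinc 15 min RT; nitrocefin (800 uM stock) to start; A480 q20 s × 4 min; Activity was normalised to no-enzyme and no-compound control wells.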
AmpC inh no detg = blocks E. coli AmpC beta-lactamase in detergent-free assay | Potency, µM (highest dose often 57.1 µM), without a hit: top-dose activity change, negative = inhibition, most hits filed as inhibitors | actives 0.52% (n = 330,000) | P00811 | AID 485341 | AmpC nitrocefin hydrolysis, absorbance 480 nm, 0.0001% Triton;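 also: plate controls were no compound for no effect and no enzyme for full effect; nearly all actives have a fitted effect of over 20% in size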
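AmpC (5.3 nM in the dispensed reagent) in 20 mM phosphate pH 7.0 with 0.01% (detergent screen) or 0.0001% Triton X-100 was preincubated with compounds for 15 min at room temperature. Nitrocefin was then added from an 800 uM solution, and hydrolysis was followed at 480 nm.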
AMA1-RON2 inh = AMA1-RON2 (P. falciparum) interaction inhibition | AlphaScreen AMA1-biotinylated RON2 peptide binding | AID 720542 | actives 0.2% (n = 360,000) | Potency, µM (series often up to 58.2 µM), for the others: at the top dose activity change, negative = inhibition, most hits filed as inhibitors;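 also: 0% = vehicle wells and -100% = peptide control; nearly all actives have a fitted effect of over 45% in size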
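AMA1 (3D7) with his tag at 25 nM final met compounds first, then biotinylated RON2 peptide at 25 nM; detection used donor plus acceptor beads, 10 µg/mL apiece, read by AlphaScreen after 30 min at room temperature.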
Sm TGR inh = S. mansoni TGR enzyme inhibition | actives 3% (n = 360,000) | AID 485364 | purified TGR, DTNB reduction, TNB absorbance 405 nm | Potency, µM (highest dose often 114 µM), without a hit: at the highest dose activity change, negative = inhibition, usual class: inhibitors | Q962Y6; also: nearly all actives have a fitted effect of over 60% in size
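TGR 20 nM + NADPH 100 uM (dispensed conc.), cpd preinc 15 min RT; start with NADPH (500 uM addition) then DTNB (15 mM addition). Kinetic TNB absorbance, 405 nm filter. Four-parameter Hill fit across titration.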
FMDV inh = foot and mouth disease virus antiviral activity | FMDV antiviral cell-based qHTS | Potency, µM (top dose mostly 57.9 µM), without a hit: at the highest dose activity change, negative = inhibition, hits mostly inhibitors | actives 1.2% (n = 410,000) | AID 1159524; calls by dose curve; tested in HEK293T cells; also: read-out not given here; nearly all actives have a fitted effect of over 45% in size
The depositor's hits bear a star; ? = inconclusive; . = not tested or not shown; ! = a repeat was not active. Unless noted, calls follow the shape of the dose curve; as a rule, active = well fitted curve in the direction sought with a large enough effect; inconclusive = small, poorly fitted or top-dose-only effect, or another doubt; inactive = no such curve, though single readings can be large; an effect the other way counts as inactive or inconclusive. Unless noted, % is scaled to controls: 0 for no effect and ±100 for the full control effect; potency is read from the fitted curve at half-maximal effect.

SMILES | AmpC detergent | AmpC inh no detg | AMA1-RON2 inh | Sm TGR inh | FMDV inh
COc1ccc(NC(=O)Nc2cccs2)cn1 | -4% | -37% | 8% | 13µM* | 17%
Cc1oc(-c2ccc(Cl)cc2)nc1CS(=O)CC(=O)NCc1ccccc1 (stereo not drawn) | -1% | 108% | -11% | 0% | 8%
O=C(Nc1nc2ccccc2[nH]1)c1ccc(F)cc1 | ? | -29% | -11% | 12% | 20µM*
OC(c1ccccn1)c1c[nH]c2ccccc12 (stereo not drawn) | -12% | -21% | -9% | 22µM* | 3%
O=C1CSC(c2cn(-c3ccccc3)nc2-c2cccs2)N1Cc1ccccc1 (stereo not drawn) | -4% | -4% | . | -18% | .
O=C(C1CCN(c2ncnc3c2nc2n3CCCCC2)CC1)N1CCN(c2ccccc2)CC1 | 0% | . | . | 0% | ?
O=C(N/N=C/c1cccs1)c1cccc(S(=O)(=O)Nc2ccc(Cl)cc2)c1 | -12% | 14µM* | 1% | 6% | 25%
COc1ccc(S[C@@H](CCN2CC[C@H](C)CCC2=O)c2ccccc2)cc1 | 11% | 120% | 6% | 40µM* | -6%
CCN1C=C(Cc2ccccc2C)C2=C(C1)C(c1ccccc1C)C(C#N)=C(N)O2 (stereo not drawn) | 3% | 18% | -20% | 45µM* | ?
CCOCCCNC(=O)c1c(NC(=O)c2cc(=O)c3cc(C)c(C)cc3o2)sc2c1CCC2 | 8% | . | . | -4% | -10%
O=C(NCc1cccc(Br)c1)C1CCCCN1S(=O)(=O)c1ccc(F)cc1 (stereo not drawn) | 1% | . | . | 4% | -8%
Cc1ccc(-c2csc(=Nc3ccccc3)n2CCCO)cc1 | 1% | . | . | 2% | 32µM*
O=C1C=C(O)c2cccc3cccc1c23 | -22% | -31% | -2% | 5% | -10%
CCCOc1cccc(-c2cc(C(=O)NN)c3ccccc3n2)c1 | -13% | 10µM* | 44% | -10% | ?
CCOc1cc(/C=C2/COc3ccccc3C2=O)ccc1OCC(=O)N(C)C | -1% | 197% | -6% | 32µM* | ?
CCc1ccc2[nH]c(=O)c(C(c3nnnn3CC3CCCO3)N3CCCc4ccccc43)cc2c1 (stereo not drawn) | -4% | 26% | -14% | 35µM* | 13%
Cc1c(Cl)ccc2c1NC(=O)[C@]21N[C@@H](CCC(N)=O)[C@H]2C(=O)N(c3ccc(F)cc3)C(=O)[C@H]21 | ? | -12% | 11% | 13µM* | -1%
Nc1cccc2c1C(=O)N(C(=O)/C=C/c1cccc(F)c1)C2=O | -3% | -55% | 7% | 6.3µM* | ?
COc1ccc(-n2ncc(C(=O)N3CCN(c4ncccn4)CC3)c2C2CCN(C(=O)OC(C)(C)C)CC2)cc1 | 1% | . | . | 6% | 14%
Cc1ccc(-n2nnnc2C(Cl)(Cl)c2nnnn2-c2ccc(C)cc2)cc1 | -13% | -28% | 0% | 18µM* | ?
CCCCN1C(=O)/C(=C/C=C/c2ccco2)C(=O)NC1=S | -1% | -52% | ? | 4.5µM* | -7%
Cc1ccc(-c2csc3nc(C)n(-n4c(C)ccc4C)c(=O)c23)o1 | -13% | 1% | -15% | 6.3µM* | -12%
O=C(NC(NNc1ccc([N+](=O)[O-])cc1)(C(F)(F)F)C(F)(F)F)c1ccc(Cl)cc1 | ? | -26% | -17% | 22µM* | ?
O=C1C(Cl)=C(NCCN2CCOCC2)C(=O)c2ccccc21 | -3% | -2% | -14% | ? | -20%
Cc1cc(C)nc(S[C@H]2C[C@@H](C(=O)N3CCN(c4ccccc4F)CC3)N(Cc3ccccc3F)C2)n1 | . | . | . | . | 12%
SMILES | AmpC detergent | AmpC inh no detg | AMA1-RON2 inh | Sm TGR inh | FMDV inh
Cn1c(SCC(=O)Nc2nc3ccccc3s2)ncc(C(=O)Nc2ccc(Cl)cc2)c1=O | 1% | . | . | 12% | 2%
CCn1c(-c2cccnc2)nc2cc(NC(=O)COC)cc(C(=O)N3CCc4ccccc4C3)c21 | . | . | . | . | -17%
O=C(NCC1(N2CCOCC2)CCCC1)c1cnn(-c2ncc3c(n2)-c2ccccc2CC3)c1C1CC1 | . | . | . | . | 0%
C=CCn1c(O)c(C(CC)=NCCc2ccccc2)c(=O)[nH]c1=O | -7% | -19% | 30% | 89µM* | -21%
CCN(CC)C(=O)CSC(Nc1ccc(F)cc1)=C(C#N)C#N | 2% | 14µM* | 11% | -17% | ?
Cc1ccc(C(=O)n2c(N)nc3ccccc32)cc1 | -10% | -32% | 61% | . | 10µM*
CCOc1ccc(C(NC(=O)/C=C/c2ccco2)c2ccc(OC)c(OC)c2)cc1 (stereo not drawn) | -2% | 51% | 3% | 45µM* | 0%
COc1cc(NC(=O)c2noc3c2CCc2ccccc2-3)cc(OC)c1OC | 19% | . | . | 1% | ?
Cc1cc(C(=O)Nc2ccccc2-c2nc(CNC(=O)C3(C)CCCCC3)c(C)o2)c(C)o1 | . | . | . | . | 1%
COc1cc(C2Nc3ccccc3-c3nnc(SCc4ccc(C)cc4)nc3O2)cc(OC)c1O (stereo not drawn) | -7% | . | . | -29% | 22µM*
O=C1c2ccccc2CC1Sc1nnc(-c2ccccn2)o1 (stereo not drawn) | ? | -15% | 107% | 45µM* | 66%
Cc1cccc2cc(C3CC(c4ccco4)=NN3S(C)(=O)=O)c(Cl)nc12 (stereo not drawn) | -9% | 118% | -12% | 32µM* | -19%
CCOc1cc(/C=N/NC(=O)C(N)=O)cc(Br)c1O | -6% | -14% | -17% | 50µM* | -8%
CCOc1ccc(NC2=C(Cl)C(=O)N(C3CCCCC3)C2=O)cc1 | -10% | -21% | -1% | 7% | -1%
CC(=O)Nc1ccc(S(=O)(=O)NC2(C(F)(F)F)C(=O)Nc3c2c(=O)[nH]c(=O)n3-c2cccc(Cl)c2)cc1 (stereo not drawn) | -1% | . | . | -1% | -11%
CCCCN(CC)CCCNC(=O)c1ccc2c(c1)NC(=O)CN2C | -3% | . | . | 22µM* | -7%
COc1cccc(NC(=O)NC2(C(F)(F)F)Oc3ccccc3O2)c1 | -1% | -36% | 58% | 40µM* | -20%
O=C1Nc2ccccc2C1Cc1ccccc1 (stereo not drawn) | 5% | -18% | -4% | 1% | -3%
C=CCOc1ccc(C2/C(=C(\O)c3ccc4c(c3)CC(C)O4)C(=O)C(=O)N2CCN2CCOCC2)cc1OCC (stereo not drawn) | 0% | 58% | 8% | 40µM* | -13%
O=C(CN1C(=O)COc2ccccc21)N(Cc1ccccc1)Cc1ccccn1 | ? | 33% | 21% | -13% | -20%
COc1ccc(-c2cc(C3CCN(c4ccc(C(C)=O)cc4[N+](=O)[O-])CC3)[nH]n2)cc1 | -7% | -4% | ? | 12% | 18µM*
CCc1nc2c(OCCC3CCCCC3)cccn2c1N(C)C(=O)C(C)C | . | . | -12% | . | -17%
